# Screens: PubChem BioAssay, several laboratories
# In the library only some 3.6% were active in any assay of this set; here they are far more common.
# Wnt act: activates Wnt/beta-catenin signaling in a reporter cell assay | activator, plate reader | activation, % at 9.35 µM | 1.2% of 300,000 active; in the data active = activation above about 30%, passing the limit was not always enough; inconclusive = no clear call, values can overlap the other calls
# A3G deaminase: APOBEC3G (human) deaminase inhibition; Q9HC16; recombinant A3G, ssDNA deamination FAM/TAMRA fluorescence; inhibition, % at 20 µM; 0.28% of 330,000 active; AID 493012;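 active = inhibition of at least 40% at 20 µM, with no more than 30% in the related APOBEC3A deaminase screen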
# A3A deaminase: blocks human APOBEC3A ssDNA deamination; 0.41% of 330,000 active; AID 493011; recombinant A3A, FAM/TAMRA ssDNA deamination fluorescence; P31941; inhibition, % at 20 µM;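 active = at least 40% inhibition at 20 µM here, with at most 30% in a related deaminase screen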
# Target sequence (P31941 whole entry, looked up): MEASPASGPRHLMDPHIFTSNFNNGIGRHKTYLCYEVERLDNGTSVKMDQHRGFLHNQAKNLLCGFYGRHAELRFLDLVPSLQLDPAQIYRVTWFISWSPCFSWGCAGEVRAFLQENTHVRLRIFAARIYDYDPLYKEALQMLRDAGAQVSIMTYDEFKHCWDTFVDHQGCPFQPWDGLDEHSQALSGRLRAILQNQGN
# PHOSPHO1 block: PHOSPHO1 (human) inhibition. Q8TCT1. recombinant PHOSPHO1, absorbance phosphatase assay. inhibition, % at 13.3 µM. 1.1% of 290,000 active. AID 1565; in the data active = inhibition above about 60%
# Target sequence (Q8TCT1 whole entry, looked up): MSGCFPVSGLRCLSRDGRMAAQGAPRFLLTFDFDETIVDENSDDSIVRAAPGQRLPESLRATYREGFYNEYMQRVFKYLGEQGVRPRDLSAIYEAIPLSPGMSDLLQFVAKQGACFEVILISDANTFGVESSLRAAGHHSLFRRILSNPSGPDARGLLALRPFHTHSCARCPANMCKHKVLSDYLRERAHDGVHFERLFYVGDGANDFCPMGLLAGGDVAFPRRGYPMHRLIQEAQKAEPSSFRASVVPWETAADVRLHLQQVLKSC
# esBAF inh: inhibitors of esBAF chromatin remodeling in mouse ES cells | Bmi1-luciferase knock-in reporter, 24 h; 100% = twice the neutral-well signal | 2% of 350,000 active | reporter increase, % at 12.5 µM | AID 602393; in the data active = activation above about 40%; inconclusive = no clear call, values can overlap the other calls;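 also: a rise in the Bmi1 reporter signal indicates esBAF inhibition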
# MITF act: increases MITF-driven TRPM1 promoter luciferase signal; 0.75% of 300,000 active; activation, % at 12.5 µM; SK-MEL-5 TRPM1-promoter luciferase, 24 h; % of positive control, neutral wells = 0; AID 588334;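 active = mean activation of at least 80% with every replicate also reaching 80%; inconclusive = mean reaches 80% but some replicate falls short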
# Numbers stand for hits; - = inactive; ? = inconclusive; . = no result given.
SMILES,Wnt act,A3G deaminase,A3A deaminase,PHOSPHO1 block,esBAF inh,MITF act
CCC(=O)N(C)C[C@@H]1Oc2ncc(C#CCC(C)C)cc2C(=O)N([C@H](C)CO)C[C@H]1C,.,.,.,.,-,.
CCN(CC(=O)Nc1ccc2c(c1)OCCO2)C(=O)c1ccc(Cl)cc1Cl,-,-,-,.,71.0,108.8
COc1cccc(NC(=O)COC(=O)c2sccc2C)c1,-,-,-,.,50,108
N/C(=N\OC(=O)COc1cc(Cl)c(Cl)cc1Cl)c1ccccn1,-,-,-,-,.,-
Cc1onc(-c2c(Cl)cccc2Cl)c1NC(=O)N(C)N,-,-,-,-,-,-
Cc1cc(NC(C)c2ccccc2)n2ncc(-c3ccccc3)c2n1 (stereo not given),-,-,-,-,59.2,121.7
CCc1cc2c(=O)[nH]c(-c3ccccn3)nc2s1,34.1,-,-,-,.,-
C[C@H](CO)N1C[C@H](C)[C@@H](CN(C)Cc2ccccc2F)Oc2cc(C3=CCCCC3)ccc2S1(=O)=O,.,.,.,.,-,.
O=C(Nc1ccccc1F)N[C@H]1CC[C@H](CC(=O)N2CCCCC2)O[C@@H]1CO,.,.,.,.,-,.
Cc1nnc(SCc2cc([N+](=O)[O-])cc3c2OCOC3)[nH]c1=O,-,-,-,-,-,-
CC(C)Sc1nc2ccccc2n1CC(N)=O,44,-,-,-,-,.
Cc1ccc(NC(=O)c2ccc(S(=O)(=O)NCc3ccco3)cc2)nc1,-,-,-,.,.,-
O=C(Cc1c(F)cccc1Cl)Nc1cccc(S(=O)(=O)NC2=NCCCCC2)c1,-,-,-,.,-,-
CN(c1ccccc1)c1ccc(/C=N/N2CCOCC2)cc1,.,-,-,-,-,143.6
CC(=O)c1sc(Nc2nc3ccc(F)cc3s2)nc1C,67.0,-,-,-,.,-
O=C(Nc1ccc2nsnc2c1)N1CCCCCC1,-,-,-,-,-,-
Cc1nn(-c2ccccc2)c(/N=C/c2ccc(O)cc2)c1-c1ccccc1,.,-,-,-,?,83.4
Nc1nc2ccc(C(=O)Nc3ccccc3)cc2s1,.,-,-,-,51,-
O=C(NCc1ccccc1)c1c[nH]c2cc3c(cc2c1=O)OCCO3,-,-,-,-,51,-
COc1ccc(CN(C2CCCC2)S(=O)(=O)c2cc(Br)ccc2Br)c(OC)c1,-,.,.,.,.,.
COc1ccc([C@@H](C)NC(=O)c2ccc3oc(C(C)C)nc3c2)cc1,-,-,-,-,64,-
COc1ccc(S(=O)(=O)N2CCCCN3[C@H](CO)[C@H](c4ccc(C5=CCCC5)cc4)[C@@H]3C2)cc1,.,.,.,.,-,.
O=C(C=Cc1ccc2c(c1)OCO2)c1ccccc1,-,.,.,.,49.9,-
Cc1[nH]n(-c2ccccc2)c(=O)c1C=NCc1ccco1,.,-,-,-,.,.
CC1CCN(C(c2ccc(N(C)C)cc2)c2nnnn2Cc2ccccc2)CC1 (stereo not given),.,-,-,69,-,-
SMILES,Wnt act,A3G deaminase,A3A deaminase,PHOSPHO1 block,esBAF inh,MITF act
O=C(C=Cc1cccc(O)c1)c1ccccc1O,-,.,.,.,?,-
CCC(CO)Oc1cc(NCc2ccc(O)cc2)c2ncn(C(C)C)c2c1 (stereo not given),-,-,-,.,-,-
COc1nc(-c2ccc(C)cc2)ccc1-c1noc(-c2ccco2)n1,.,-,-,-,-,-
CC[n+]1c(/C=C2\C=C(C)CC(C)C2)sc2ccccc21 (stereo not given),-,-,-,102,-,-
Cc1cccc(NC(=O)c2cc(-c3cc(C)ccc3O)n[nH]2)c1,?,-,-,-,-,?
Cc1nc2ccccc2c(=O)n1/N=C/c1c(O)ccc2ccccc12,-,-,-,-,.,-
CCSc1nnc2c(n1)[nH]c1c(C)cccc12,.,-,-,-,88.8,-
O=C1/C(=C/c2ccc(O)cc2)COc2ccccc21,31,-,-,-,-,-
CC1=NN2C(=N)/C(=C\c3ccc(SCc4ccccc4)o3)C(=O)N=C2S1,.,-,-,94,-,-
Clc1cccc(CSc2ncn(-c3ccccc3)n2)c1,-,-,-,-,42,-
COc1cc(NC(=O)c2noc(C)c2[N+](=O)[O-])c(OC)cc1Cl,-,-,-,63.6,-,-
O=C(Nc1ncccc1O)c1ccc2ccccc2c1,62.8,-,-,-,-,-
Cc1ccnc(SCC(=O)Nc2sc3c(c2C#N)CCCC3)n1,.,-,-,-,-,-
N/C(=N\OC(=O)c1ccc(F)cc1)c1cccc([N+](=O)[O-])c1,-,-,-,-,-,87
COC(=O)c1ccc2c(c1)c(C#Cc1ccccc1)c(-c1ccccc1)n2C,-,-,-,.,47.2,-
O=C1/C(=C/c2ccco2)CCC1C1CCCC1 (stereo not given),37.9,-,-,-,-,-
CCOc1ccccc1N1CCN(C(=O)CC(C)(C)C)CC1,-,-,-,72.9,-,-
C/C=C/C=C/C(=O)N1CC2(CC(c3cccc(NC(=O)/C=C/C)c3)=NO2)C[C@@H]1C(N)=O (stereo not given in full),-,-,-,-,-,-
CCc1nc(SCC(=O)c2ccc(C)c(C)c2)n[nH]1,-,-,-,99.0,-,-
CC1(C)CC(=O)C(N=Nc2ccc(F)cc2)=C(O)C1,43.8,-,-,-,.,-
COc1ccc(-c2cn3c(C)c(C(=O)NCCN4CCOCC4)sc3n2)cc1,.,-,-,-,56,.
CCOC(=O)C1(CCOc2ccccc2)CCN(Cc2ccc(OC)cc2)CC1,-,.,.,.,-,.
O=c1c2ccccc2nc(N/N=C/c2c(O)ccc3ccccc23)n1O,.,-,-,66,-,-
O=C(NCc1ccc(F)cc1)[C@H]1[C@H](CO)[C@H]2Cn3c(cccc3=O)[C@@H]1N2CC1CCCC1,.,.,.,.,-,.
CC(=O)Nc1cc(C(=O)OCC(=O)c2ccc(C)cc2)ccc1C,?,-,-,-,78,-
SMILES,Wnt act,A3G deaminase,A3A deaminase,PHOSPHO1 block,esBAF inh,MITF act
CCOC(=O)C1CCCN(C(=O)c2ccc3nc(-c4cccc(OC)c4)oc3c2)C1 (stereo not given),-,-,-,-,48,-
C[C@@H]1CN([C@@H](C)CO)C(=O)c2cc(NC(=O)Cc3ccccc3)ccc2O[C@@H]1CN(C)C(=O)Nc1cccc2ccccc12,.,.,.,.,-,.
CCC(=O)N1[C@H](CO)[C@@H](c2ccc(-c3cccc(F)c3)cc2)[C@H]1CNC(C)=O,.,.,.,.,-,.
COCc1nnc(NC(=O)c2sc3ccccc3c2Cl)s1,?,-,-,-,50.8,.
CN1C(=O)c2cc(NS(=O)(=O)c3cccc(F)c3)ccc2OC[C@@H]2O[C@@H](CC(=O)O)CC[C@@H]21,.,.,.,.,-,.
CCCCCn1cnc2sc(-c3ccccc3)cc2c1=O,-,-,-,-,82,107
COc1ccccc1-c1noc(CCC(=O)N2CCN(c3cc(C)ccc3C)CC2)n1,-,-,-,.,-,-
COC(=O)C(C)N1C(=O)S/C(=C\c2cc(C)n(-c3ccccn3)c2C)C1=O (stereo not given),.,-,-,-,-,-
